Here are results for 37 compounds from PubChem BioAssay (NCI).

This is part of a sample that, as a whole, favours compounds with a hit. Of some 79,000 tested, about 15% had one in any assay. The source made the active and inactive calls. No stated cut-off is given here; in the data, active means growth inhibition above about 70%; inactive means the rest.

This assay is described as follows: NCI Yeast Anticancer Drug Screen. Data for the mlh1 strain (AID 171).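 Further: 0% = growth of vehicle-treated control cultures of the same strain.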 Conditions: S. cerevisiae mlh1 strain growth inhibition; at 100.0 µM; active compounds read high. The method, boiled down:
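Inhibition values reflect reduced yeast growth in the presence of compound, referenced to vehicle controls, using a strain chosen for its alteration in DNA repair or cell cycle control.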
Regarding `C/C(=N\NC(=S)SCc1ccccc1)c1ccccn1`, the growth inhibition is 92% (active).
Under `CN(C)c1ccc(Sc2ccc3nc(N)nc(N)c3c2)cc1` stands 18% (inactive); under `CC(=O)OCCOCNC(=S)N/N=C(\C)c1cnccn1`, 80% (active); under `COc1ccc(C2c3cc4c(cc3OC(C)(O)C2C)OCO4)c(OC)c1` (configuration not stated), 96% (active).
For `COc1cc(C2SCC(=O)N2c2ccc(-c3ccc(-n4c(-c5ccccc5)nc5ccccc5c4=O)cc3)cc2)cc(OC)c1OC` (configuration not stated) the value was -3% (inactive); for `COc1ccc(Br)c(C(=O)Sc2nnnn2-c2cccc(Cl)c2)c1`, 92% (active).
For `O=C(NNc1ccnc2cc(Cl)ccc12)/C(=C\c1ccccc1Cl)NC(=O)c1ccccc1` the value was 24% (inactive); for `CSC(=S)Nc1cccc(C)n1`, 66% (inactive); for `O=C(/C=C\c1ccc(Cl)cc1Cl)c1cccs1`, 12% (inactive).
`COc1ccc(-c2cn(-c3ccc(I)cc3)c3ncnc(N)c23)cc1`: the growth inhibition is 9% (inactive).
For `CN(C)c1ccc(C(C#N)=C(C#N)C#N)cc1` the value was 17% (inactive); for `COc1cc(/C=C2\CCc3ccccc3C2=O)cc(OC)c1OC`, 75% (active).
Under `CC(C)/C(Cl)=N\OC(=O)Nc1cccc(Cl)c1` stands -2% (inactive).
Turning to `CC1(C)[C@@H]2CC[C@]1(C)[C@H](OC(=O)CSC#N)C2`, the growth inhibition is 98% (active).
As for `NNC(=O)CCc1ccc2ccc3ccccc3c2c1`, the growth inhibition was 48% (inactive).
Regarding `COc1ccc(/C(C)=N/OC(=O)c2c(-c3ccccc3Cl)noc2C)cc1CN1CCOCC1`, the growth inhibition is 85% (active).
As to `C=CC(C)(O)CCC1C(=C)C(O)CC2C(C)(C)CCCC12C` (configuration not stated), the growth inhibition is 42% (inactive).
Under `S=C(Nc1ccc(Cl)c(Cl)c1)SCc1ccc2c(c1)OCO2` stands 95% (active); under `COc1cc(C2C3=C(COC3=O)Oc3cc4c(cc32)OCO4)ccc1O` (configuration not stated), 0% (inactive).
For `S=C(Nc1ccc(Cl)cc1)SC1CCCCC1` the value was 99% (active); for `Nc1nc(-c2cccnc2)cc(-c2cc(-c3cccnc3)nc(N)n2)n1`, 13% (inactive); for `c1ccc(-c2nc3cccnc3s2)cc1`, 15% (inactive).
For `O=[N+]([O-])c1cc(CCl)ccc1CCl` the value was 98% (active); for `COc1ccc(/C=C2\SC(=S)N(/C=C/c3nc4ccccc4[nH]c3=O)C2=O)cc1OC`, 91% (active).
For the compound `CCCN(CCC)CC(O)c1cc(-c2ccc(Cl)cc2)nc2c(C)c(Cl)ccc12` (configuration not stated), the growth inhibition is 95% (active).
Under `O=C(Nc1ccccc1)OCCc1ccc(Cl)c(Cl)c1` stands 46% (inactive).
Under `CC(O)C(O)C(O)C(/C=N\Nc1ccccc1)=N/Nc1ccccc1` (configuration not stated) stands 98% (active); under `C#CCCCc1ccccc1`, 98% (active); under `CC(=O)Cc1ccc[cH-]1.[Fe+2].c1cc[cH-]c1`, 29% (inactive).
For `Cc1cc(I)ccc1N` the value was 92% (active).
For the compound `FC(F)(F)c1cc(NC(=S)N2c3ccccc3-n3cccc3C2c2cccnc2)cc(C(F)(F)F)c1` (configuration not stated), the growth inhibition was 6% (inactive).
Under `CC(C)(CN1CCCCC1)C(=O)CC(SCCS(=O)(=O)O)c1ccc(Br)cc1` (configuration not stated) stands 52% (inactive).
For `C[Si](C)(C)CNC(=O)OCc1ccccc1` the value was 38% (inactive); for `CC(C(=O)N1C(=O)N(C(=O)[C@H](C)C(O)c2ccccc2)[C@H](c2ccccc2)[C@H]1c1ccccc1)[C@@H](O)c1ccccc1` (some centres not stated), 57% (inactive).
For `Oc1cccc2c(Cl)ccnc12` the value was 99% (active); for `O=C1C=CC(=C(c2ccccc2)c2ccccc2)c2ccccc21`, 0% (inactive).
For `S=C(S)NN1CCOCC1`, the growth inhibition was 72% (active).
